Records with an inconclusive call do not appear. A number with no mark means an inactive call. Calls of active or inactive are those of the source. Calls come from the whole dose curve; as a rule, active = well fitted cell-killing curve with a large enough effect; inconclusive = small, poorly fitted or top-dose-only effect, or effect the other way; inactive = no such curve, though single readings can be large or run the other way.

Assay [1] can be described thus: Viability qHTS for spleen associated tyrosine kinase inhibitor (SYKi) naive MV4-11 cells (AID 1963823). Note: nearly all actives have a fitted effect of over 40% in size. The settings on record: MV4-11 AML viability, CellTiter-Glo luminescence, 72 h; series mostly up to 45 µM. In short, it runs like this:
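qHTS, SYK inhibitor-naive MV4-11; 500 cells/well; 72 hr compound exposure, 37 C; CellTiter-Glo added, 10 min RT; luminescence read.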

Assay [2] in a line: Viability qHTS for spleen associated tyrosine kinase inhibitor (SYKi) drug resistant MV4-11 cells (AID 1963824). Note: nearly all actives have a fitted effect of over 35% in size. The settings on record: SYKi-resistant MV4-11 viability, CellTiter-Glo, 72 h; series mostly up to 45 µM. In short, it runs like this:
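SYK-inhibitor-resistant MV4-11 AML cells were seeded at 500 per well onto compound and cultured 72 hours (37 °C, 5% CO2). CellTiter-Glo was then added, and after 10 min at room temperature, luminescence gave viability.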
Potency is the fitted concentration of half-maximal effect.

For the compound `COC(=O)C12CCC(C)C(C)C1C1=CCC3C4(C)CCC(OC(C)=O)C(C)(C)C4CCC3(C)C1(C)CC2` (stereo not drawn), the Potency result in assay [1] and in assay [2] was “inactive” in each case.

On to `C=C(C)C1CCC2(C(=O)OC3OC(COC4OC(CO)C(O)C(O)C4O)C(OC4OC(C)C(O)C(O)C4O)C(O)C3O)CCC3(C(=O)O)C(CCC4C5(C)CCC(=O)C(C)(C)C5CCC43C)C12` (stereo not drawn), for which the viability (% of control) in assay [1] is 84.8% [at 9.25 µM]. For the same compound, the viability, % of control in assay [2] was 91.7% [at 9.25 µM].

With `CC1=CC(=O)C(=C(C)C)CC2C(C)(O)CCC12O` (stereo not drawn), the Potency entry in assay [1] and in assay [2] was “inactive” in each case.

Turning to `Cc1nc2cc(-c3cc(F)cc(C#N)c3)ccc2s1`, the Potency entry in assay [1] and in assay [2] was “inactive” each time.

Regarding `C=CC(=O)Nc1cc(-n2c(=O)ccc3cnc4ccc(-c5ccc(NS(C)(=O)=O)cc5)cc4c32)ccc1C`, the results for the Potency in assay [1] and in assay [2] were 1160 nM (active) and 1300 nM (active), respectively.

For `CC1=CC(=O)CC(C)(C)C1CO[C@@H]1O[C@H](CO)[C@@H](O)[C@H](O)[C@H]1O` (stereo partly drawn), the Potency entry in assay [1] and in assay [2] was “inactive” each time.

On to `Cc1cc(C(=O)N2Cc3cnn(C)c3Nc3ccccc32)ccc1CNC(=O)N1CCN(Cc2cc(O)cc(O)c2)CC1`, for which the Potency entry in assay [1] and in assay [2] was “inactive” in each case.

For `Cc1cc(O)cc(Oc2cc(C)c(C(=O)O)c(O)c2)c1`, the Potency entry in assay [1] and in assay [2] was “inactive” in each case.

Take `CC1=CC(=O)C2C(C)(C)CCC[C@]2(C)[C@H]1CO` (stereo partly drawn): the Potency result in assay [1] and in assay [2] was “inactive” each time.

Values taken from PubChem BioAssay (NCATS).
